Compound activity (PubChem BioAssay)
This is one part of a sample in which hits are shown more often than they occur.
Methyltransferases = Primary Screen for Target Class Profiling of Small Molecule Inhibitors of Methyltransferases; purified enzyme, MTase-Glo SAH luminescence; stronger effect = lower value; calls only at 40 µM; 3.9% of 25,000 active; AID 1745853, 2022; call rule not given here
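Each enzyme was assayed with SAM and its substrate. SAH formation detected by MTase-Glo luminescence; single-point 40 uM screen[…].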
MTase-Glo ctr = Counterscreen for Target Class Profiling of Small Molecule Inhibitors of Methyltransferases; shares compounds with Methyltransferases; MTase-Glo coupled enzymes, SAH conversion luminescence, no MTase; Potency, µM (doses to about 57.3 µM), most hits filed as inhibitors; 6% of 180 active; AID 1745851, 2022; active means well fitted inhibition curve with a large enough effect
Calls only; - = inactive; ? = inconclusive; + = active, no number.

SMILES | Methyltransferases | others
COCCNC(=O)C1(C)Cn2nc(-c3ccccc3)cc2C(=O)N1c1ccc(F)cc1C (configuration not stated) | -
CCC(C)NC(=O)c1ccc2c(=O)n(C)c3nnc(SCC(=O)Nc4ccccc4OC)n3c2c1 (configuration not stated) | -
CCC(C)NC(=O)CCc1nnc2n(Cc3ccc(Cl)cc3)c(=O)c3ccccc3n12 (configuration not stated) | -
COc1ccc(-c2cc3c(cn2)CN(CCc2ccccc2)CCN3)cc1OC | + | MTase-Glo ctr=?
COc1c(-c2ccc(O)cc2)cc(OC)c2c1oc1cc(O)c(OC3OC(CO)C(O)C3O)cc12 (configuration not stated) | -
COc1ccc(N2C(=O)c3cc4oc(C)cc4n3CC2(C)C(=O)NC2CCCCCC2)cc1Cl (configuration not stated) | -
CC1(C(=O)NC2CCCCC2)Cn2nc(-c3cccs3)cc2C(=O)N1CCc1ccc(Cl)cc1 (configuration not stated) | -
CC1(C(=O)NC2CCCCCC2)Cn2c(ccc2-c2ccco2)C(=O)N1Cc1ccccn1 (configuration not stated) | -
CCN1C(=O)c2c(C(=O)NCc3ccc(Cl)cc3)ncn2CC1(C)C(=O)NC1CCCC1 (configuration not stated) | -
CC1(C(=O)NCc2ccccc2)Cn2nc(-c3ccccc3)cc2C(=O)N1Cc1cccc(Br)c1 (configuration not stated) | -
COc1ccc(CCN2CCN(CCCc3ccccc3)CC2)cc1OC | -
CN1CCN(c2nc3c(c(=O)[nH]2)CCN(Cc2cn[nH]c2-c2ccc(F)cc2)CC3)CC1 | -
CCCCCNc1nc2c(S(=O)(=O)c3ccc(C)cc3)nnn2c2ccccc12 | -
CC(C)CCn1c(=O)c2ccccc2n2c(SCC(=O)Nc3ccccc3F)nnc12 | -
Cc1ccc(CNC(=O)c2cc3n(n2)CC(C)(C(=O)NCCC(C)C)N(C)C3=O)cc1 (configuration not stated) | -
COc1ccc(NC(=O)C(C)(C)Oc2nn(CC3CC3)c3ccc(CN4CCCC4)cc23)cc1 | + | MTase-Glo ctr=-
CCOc1ccc(CN2C(=O)c3cc(-c4ccccc4)nn3CC2(C)C(=O)NCc2ccccc2OC)cc1 (configuration not stated) | -
Cn1cc2c3c(cccc31)CN(C(=O)c1ccccc1F)CC2 | + | MTase-Glo ctr=-
O=C(c1ccc(Cl)cc1)N1CC2(CCN(CC3CC3)CC2)Cc2ccccc21 | + | MTase-Glo ctr=-
CCCN1C(=O)c2c(C(=O)NCc3ccccc3)ncn2CC1(C)C(=O)NCCC(C)C (configuration not stated) | -
Cn1c(C(=O)Nc2ccc3c(c2)OCO3)cc2c1CCN(Cc1cccc(F)c1)C2 | -
CCOc1ccc(CN2C(=O)c3cc4occc4n3CC2(C)C(=O)NC2CCCCCCC2)cc1 (configuration not stated) | -
N#Cc1cnc(N2CC3CCC(C2)N3CC(F)(F)F)s1 | + | MTase-Glo ctr=-
CC1(C(=O)NC2CCCCCCC2)Cn2c(ccc2-c2ccco2)C(=O)N1Cc1ccc(F)cc1 (configuration not stated) | -
CCCn1c(=O)c2cc(Cl)ccc2n2c(SCC(=O)Nc3ccc(OC)c(OC)c3)nnc12 | -
SMILES | Methyltransferases | others
CCOc1ccc(CCN2C(=O)c3cc(-c4ccccc4)nn3CC2(C)C(=O)NCc2ccccc2)cc1 (configuration not stated) | -
COc1ccc(-c2[nH]nc3ncc(C(=O)N4CCC(c5ccccc5)CC4)nc23)c(C)c1 | + | MTase-Glo ctr=-
COc1ccc(NC(=O)Cn2nc3n(Cc4ccc(F)cc4)c(=O)c4ccccc4n3c2=O)cc1OC | -
COc1cccc(Nc2ccnc(-c3nnc(C)n3C3CCCCC3)c2)c1 | + | MTase-Glo ctr=-
CN(CCN1CCCCCC1)C(=O)c1cc(COc2ccccc2)[nH]n1 | -
CCOc1ccc(N2C(=O)c3nc4ccccc4n3CC2(C)C(=O)NCc2ccccc2)cc1 (configuration not stated) | -
O=C(c1ccccc1)N1CC2(CCCN2Cc2cccnc2)Cc2ccccc21 (configuration not stated) | -
Cc1ccc(Cn2c(=O)c3ccc(C(=O)NC(C)C)cc3n3c(=O)n(CC(N)=O)nc23)cc1 | -
CCn1cc(CN2CCCC23CCN(c2cc(C)nc4ccccc24)CC3)c(C)n1 | + | MTase-Glo ctr=-
c1nc(NC2CCCCCC2)c2cc(CNC[C@H]3CCCO3)sc2n1 | -
COc1cccc(N2C(=O)c3cc4ccccc4n3CC2(C)C(=O)NC2CCCC2)c1 (configuration not stated) | -
COc1ccc2cc3n(c2c1)CC(C)(C(=O)NC1CCCCC1)N(Cc1ccccc1OC)C3=O (configuration not stated) | -
COC(=O)C1=CO[C@@H](O[C@@H]2O[C@H](CO)[C@@H](O)[C@H](O)[C@H]2O)[C@@H]2C(CO)=CC[C@H]12 | -
COc1ccc(CN2C(=O)c3cc4ccc(OC)cc4n3CC2(C)C(=O)NCC2CCCO2)cc1 (configuration not stated) | -
Cc1cccc(Cn2nc3n(CC(C)C)c(=O)c4ccc(C(=O)NC5CCCCC5)cc4n3c2=O)c1 | -
O=C(CC1CCCC1)N1CCC(Nc2cccnc2)C1 (configuration not stated) | + | MTase-Glo ctr=-
CCc1cccc(NS(=O)(=O)c2cc3[nH]c(=O)[nH]c3cc2C)c1 | -
CCN1C(=O)c2cc(C(=O)NCc3ccccc3OC)nn2CC1(C)C(=O)NC1CCCC1 (configuration not stated) | -
C[C@@H]1O[C@@H](O[C@H]2[C@H](O[C@H]3[C@H](O[C@H]4CC[C@@]5(C)C(CC[C@]6(C)C5CC=C5[C@@H]7CC(C)(C)C[C@@H](O)[C@]7(C)CC[C@]56C)[C@@]4(C)CO)O[C@H](C(=O)O)[C@@H](O)[C@@H]3O)O[C@H](C(=O)O)[C@H](O)[C@@H]2O)[C@H](O)[C@H](O)[C@H]1O (some centres not stated) | -
O=C(NCc1ccncc1)c1ccc(-c2ccsc2)nc1 | -
COCCCN1C(=O)c2cc3sccc3n2CC1(C)C(=O)NC1CCCCCC1 (configuration not stated) | -
CC(C)CCn1c(=O)c2ccccc2n2c(CCC(=O)NCCCOC(C)C)nnc12 | -
CN(C)CCc1c[nH]c2ccc(C[C@H]3COC(=O)N3)cc12 | -
CC1CCCC(NC(=O)C2(C)Cn3c(nc4ccccc43)C(=O)N2CCc2ccc(Cl)cc2)C1C (configuration not stated) | -
CCCCNC(=O)CCc1nnc2n(CCc3ccccc3)c(=O)c3ccccc3n12 | -
SMILES | Methyltransferases | others
CCCNc1cc(N2CCC(CCC(=O)NCCN3CCCCCC3)CC2)ncn1 | + | MTase-Glo ctr=-
CCOc1ccc(N(C(=O)c2cccnc2)S(=O)(=O)c2ccc3c(c2)n(C)c(=O)n3C)cc1 | -
O=C(Cn1nc2nc(Nc3ccc(F)cc3)ccn2c1=O)Nc1cc(F)ccc1F | -
O=S(=O)(Nc1ccc(F)cc1)c1ccc2[nH]c3c(c2c1)CCCC3 | -
Cn1c(=O)c2ccc(C(=O)NC3CCCCC3)cc2n2c(SCc3c(F)cccc3Cl)nnc12 | -
CCCn1c(=O)c2cc(Cl)ccc2n2c(SCC(=O)NCc3ccccc3)nnc12 | -
O=C(Cc1ccsc1)Nc1ccc2c(N3CCCC3)ncnc2c1 | + | MTase-Glo ctr=-
CCn1cc(-c2ccc(Cl)cc2)cc1C(=O)N1CCN(c2ccccn2)CC1 | -
O=C1c2cc3occc3n2CC(C(=O)NC2CCCCCCC2)(c2ccccc2)N1Cc1ccccc1 (configuration not stated) | -
COC(=O)c1cc2n(n1)CC(C)(C(=O)NC1CCCCC1)N(CCc1ccc(SC)cc1)C2=O (configuration not stated) | -
